Laboratory results published in PubChem BioAssay (EPA / NIEHS).
Results filed as inconclusive are left out. Calls of active or inactive are those of the source. The calls were made as follows: active = hit-call score of the fitted dose curve at least 0.9, where 1 is the maximum; inconclusive = response in the unintended direction; inactive = score below 0.9.

What follows are molecules tested against human RAR-related Orphan Receptor beta (RORb), RORB (gene 6096) (UniProt Q92753) (assay: ATG_RORb_TRANS: Attagene TRANS-FACTORIAL HepG2 Assay for human RAR-related Orphan Receptor beta (RORb) (AID 2283010)).
human RAR-related Orphan Receptor beta (RORb), RORB (gene 6096), sequence (Q92753 whole entry, looked up, the tested form may be a part): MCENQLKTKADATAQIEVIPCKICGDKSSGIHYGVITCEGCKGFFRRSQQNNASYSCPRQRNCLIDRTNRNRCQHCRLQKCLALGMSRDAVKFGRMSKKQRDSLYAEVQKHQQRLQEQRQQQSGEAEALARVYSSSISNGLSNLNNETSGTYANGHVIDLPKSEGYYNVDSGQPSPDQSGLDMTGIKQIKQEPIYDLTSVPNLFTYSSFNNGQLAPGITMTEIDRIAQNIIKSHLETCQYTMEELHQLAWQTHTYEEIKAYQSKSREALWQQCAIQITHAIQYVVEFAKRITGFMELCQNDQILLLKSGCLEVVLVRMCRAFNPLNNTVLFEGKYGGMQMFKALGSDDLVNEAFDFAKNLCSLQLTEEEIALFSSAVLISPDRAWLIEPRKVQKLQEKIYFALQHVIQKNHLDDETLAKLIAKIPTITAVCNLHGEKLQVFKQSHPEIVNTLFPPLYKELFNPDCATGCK
Outline: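 Transfect HepG2 with multiple GAL4-UAS reporter transcription units; dose chemicals for 24 h; isolate RNA, reverse-transcribe and PCR-amplify reporter sequences; label, digest and resolve fragments by capillary electrophoresis; fit increases relative to DMSO.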
`CCN(Cc1cccc(S(=O)(=O)O)c1)c1ccc(C(=C2C=CC(=[N+](CC)Cc3cccc(S(=O)(=O)[O-])c3)C=C2)c2ccccc2)cc1` was tested, and the outcome was “inactive”.
In the case of `Cc1ccc([N+](=O)[O-])cc1S(=O)(=O)O`, the outcome is reported as “inactive”.
With `Cc1cc(=O)n(-c2ccccc2)n1C` the outcome was “inactive”.
`CC(C)CCCCCOC(=O)CCS` was tested, and the outcome was “inactive”.
`CCCCCCOC(=O)C(C)CC` (stereo not drawn) was tested, and the outcome was “inactive”.
For `O=C1c2ccccc2C(=O)C1c1nc2ccccc2c(Br)c1O`, the outcome was “inactive”.
In the case of `CCCCCCCCCCc1ccccc1`, the outcome is reported as “inactive”.
In the case of `CCCCC(CC)CCC(CC(C)C)OS(=O)(=O)O` (stereo not drawn), the outcome is reported as “inactive”.
`CC(C)(C)c1ccc(N)cc1` was tested, and the outcome was “inactive”.
In the case of `CC(=O)Nc1nnc(S(N)(=O)=O)s1`, the outcome is reported as “inactive”.
For `CC(C)c1ccc2cc(C(C)C)ccc2c1`, the outcome was “inactive”.

These molecules were tested against human RAR-related Orphan Receptor gamma (RORg), RORC (gene 6097) (UniProt P51449) (assay: ATG_RORg_TRANS: Attagene TRANS-FACTORIAL HepG2 Assay for human RAR-related Orphan Receptor gamma (RORg) (AID 2283011)).
human RAR-related Orphan Receptor gamma (RORg), RORC (gene 6097), sequence (P51449 whole entry, looked up, the tested form may be a part): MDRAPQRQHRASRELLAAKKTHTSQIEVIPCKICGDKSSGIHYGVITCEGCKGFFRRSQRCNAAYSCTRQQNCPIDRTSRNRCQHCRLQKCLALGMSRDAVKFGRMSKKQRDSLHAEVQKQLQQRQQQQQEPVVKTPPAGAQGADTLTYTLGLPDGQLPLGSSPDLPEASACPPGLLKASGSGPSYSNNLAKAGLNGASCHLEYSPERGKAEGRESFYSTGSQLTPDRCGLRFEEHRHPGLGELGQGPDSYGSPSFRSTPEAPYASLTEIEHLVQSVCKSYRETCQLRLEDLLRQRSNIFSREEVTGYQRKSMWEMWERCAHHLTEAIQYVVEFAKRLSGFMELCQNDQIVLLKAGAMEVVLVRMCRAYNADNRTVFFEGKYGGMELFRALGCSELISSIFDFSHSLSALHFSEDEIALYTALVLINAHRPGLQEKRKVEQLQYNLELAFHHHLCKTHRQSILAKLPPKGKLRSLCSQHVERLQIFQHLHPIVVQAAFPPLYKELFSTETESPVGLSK
Outline: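 First, HepG2 liver cells were transfected with GAL4-UAS-driven reporter constructs and the RORg-Gal4 fusion. Next, they were treated with chemical for 24 h. Finally, reporter mRNA was quantified by RT-PCR and capillary electrophoresis, with upward activity fitted against DMSO.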
In the case of `CO[Si](CCC1CCC2OC2C1)(OC)OC` (stereo not drawn), the outcome is reported as “inactive”.
`Cc1ccc([N+](=O)[O-])cc1S(=O)(=O)O` was tested, and the outcome was “inactive”.
With `CCCCCc1ccc(Cl)cc1` the outcome was “inactive”.
In the case of `CC(=O)OCC(=O)[C@@]12N=C(C)O[C@@H]1C[C@H]1[C@@H]3CCC4=CC(=O)C=C[C@]4(C)[C@H]3[C@@H](O)C[C@@]12C`, the outcome is reported as “inactive”.
`CCCCCCC1(C)CCC(=O)O1` (stereo not drawn) was tested, and the outcome was “inactive”.
With `CC1=CC[C@H](C(C)C)C=C1` the outcome was “inactive”.
For `Cc1cc(=O)n(-c2ccccc2)n1C`, the outcome was “inactive”.
With `O=C1CCCCCN1SSN1CCCCCC1=O` the outcome was “inactive”.
With `OCCCS` the outcome was “inactive”.
In the case of `C[Si](C)(CCCN)O[Si](C)(C)CCCN`, the outcome is reported as “inactive”.
`SCCc1cnccn1` was tested, and the outcome was “inactive”.
In the case of `CN(C)c1ccc(C(=N)c2ccc(N(C)C)cc2)cc1`, the outcome is reported as “inactive”.
For `O=C1c2ccccc2C(=O)C1c1nc2ccccc2c(Br)c1O`, the outcome was “inactive”.
`CCCCCCCCCCc1ccccc1` was tested, and the outcome was “inactive”.
`CC(C)(C)c1ccc(N)cc1` was tested, and the outcome was “inactive”.
In the case of `COC(=O)c1ccccc1OC`, the outcome is reported as “inactive”.
For `CCOCC(=O)O`, the outcome was “inactive”.
For `CC(=O)Nc1nnc(S(N)(=O)=O)s1`, the outcome was “inactive”.

These molecules were tested against Retinoic acid receptor RXR-alpha (Homo sapiens) (UniProt P19793) (assay: ATG_RXRa_TRANS: Attagene TRANS-FACTORIAL HepG2 Assay for human Retinoid X Receptor alpha (RXRa) (AID 2283012)).
Retinoic acid receptor RXR-alpha (Homo sapiens), sequence (P19793 whole entry, looked up, the tested form may be a part): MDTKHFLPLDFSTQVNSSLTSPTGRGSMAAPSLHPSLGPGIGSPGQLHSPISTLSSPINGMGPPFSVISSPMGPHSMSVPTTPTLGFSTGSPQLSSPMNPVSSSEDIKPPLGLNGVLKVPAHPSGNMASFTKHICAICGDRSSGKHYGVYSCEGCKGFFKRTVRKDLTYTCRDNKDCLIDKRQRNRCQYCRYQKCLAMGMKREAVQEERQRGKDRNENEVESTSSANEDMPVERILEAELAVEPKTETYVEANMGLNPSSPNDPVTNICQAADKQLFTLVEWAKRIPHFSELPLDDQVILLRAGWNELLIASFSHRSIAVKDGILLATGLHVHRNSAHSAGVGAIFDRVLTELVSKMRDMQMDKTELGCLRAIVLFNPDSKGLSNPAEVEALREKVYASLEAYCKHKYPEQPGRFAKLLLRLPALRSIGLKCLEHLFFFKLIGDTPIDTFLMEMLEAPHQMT
Outline: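 Measures exogenous chimeric NR-GAL4 activity in transfected HepG2 liver cells after 24 h of dosing. Induced reporter mRNA was detected by RT-PCR with capillary electrophoresis, and gain of signal was analysed against DMSO.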
`CO[Si](CCC1CCC2OC2C1)(OC)OC` (stereo not drawn) was tested, and the outcome was “inactive”.
For `CCN(Cc1cccc(S(=O)(=O)O)c1)c1ccc(C(=C2C=CC(=[N+](CC)Cc3cccc(S(=O)(=O)[O-])c3)C=C2)c2ccccc2)cc1`, the outcome was “inactive”.
`CC(=O)OCC(=O)[C@@]12N=C(C)O[C@@H]1C[C@H]1[C@@H]3CCC4=CC(=O)C=C[C@]4(C)[C@H]3[C@@H](O)C[C@@]12C` was tested, and the AC50 was 16.7 µM (active).
For `CCOC(=O)CC`, the outcome was “inactive”.
`O=C(C(Cl)Cl)N1CCOC12CCCCC2` was tested, and the outcome was “inactive”.
With `CC1=CC[C@H](C(C)C)C=C1` the outcome was “inactive”.
For `Cc1cc(=O)n(-c2ccccc2)n1C`, the outcome was “inactive”.
In the case of `COC(=O)c1cc(Cl)ccc1[N+](=O)[O-]`, the outcome is reported as “inactive”.
`O=C1CCCCCN1SSN1CCCCCC1=O` was tested, and the outcome was “inactive”.
With `OCCCS` the outcome was “inactive”.
For `C[Si](C)(CCCN)O[Si](C)(C)CCCN`, the outcome was “inactive”.
In the case of `CC(C)CCCCCOC(=O)CCS`, the outcome is reported as “inactive”.
In the case of `CCCCCCOC(=O)C(C)CC` (stereo not drawn), the outcome is reported as “inactive”.
In the case of `SCCc1cnccn1`, the outcome is reported as “inactive”.
`CN(C)c1ccc(C(=N)c2ccc(N(C)C)cc2)cc1` was tested, and the outcome was “inactive”.
For `CCN(CCC#N)c1ccc(N=Nc2c(Cl)cc([N+](=O)[O-])cc2Cl)cc1`, the outcome was “inactive”.
`CC(C)(C)c1ccc(OC(=O)c2ccccc2O)cc1` was tested, and the outcome was “inactive”.
With `O=C1c2ccccc2C(=O)C1c1nc2ccccc2c(Br)c1O` the outcome was “inactive”.
`CCCCCCCCCCc1ccccc1` was tested, and the outcome was “inactive”.
With `CC(C)(C)c1ccc(N)cc1` the outcome was “inactive”.
`O=C(/C=C/C=C/c1ccc2c(c1)OCO2)N1CCCCC1` was tested, and the outcome was “inactive”.
With `CCOCC(=O)O` the outcome was “inactive”.
For `CC(=O)Nc1nnc(S(N)(=O)=O)s1`, the outcome was “inactive”.
For `CC(C)c1ccc2cc(C(C)C)ccc2c1`, the outcome was “inactive”.
